# Screens from PubChem.
# An excerpt weighted towards active compounds, which were near 2.1% of everything screened.
# CF NFkB inh: inhibitors of cystic fibrosis induced NF-kB; inhibition, % at 5 µM; KKLEB NF-kB-GFP reporter, PAF-induced, GFP fluorescence overnight; hit rate 0.86% among 360,000;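 active means at least 50% inhibition at 5 µM, scaled per plate between neutral and stimulator controls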;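 further: PAF is a Pseudomonas aeruginosa culture filtrate used as stimulus; plate controls were PAF-stimulated DMSO wells for no effect and unstimulated DMSO wells for full effect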
# EWS-Fli block: inhibitors of EWS/Fli oncoprotein transcriptional activity; A673 NR0B1-luciferase reporter, viability-normalised; hit rate 0.67% among 350,000; inhibition, % at 12.6 µM; AID 651661;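 active means mean inhibition of at least 50% after viability correction, with every replicate also passing that limit; inconclusive means mean reaches 50% but only one of two replicates passes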;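 further: firefly luciferase signal divided by Alamar Blue viability fluorescence both relative to DMSO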
# HIF-2a inh: inhibitors of HIF-2a. inhibition, % at 18.8 µM. 786-0 RCC cells HIF-2a reporter, luciferase luminescence, overnight. hit rate 0.72% among 360,000;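 active means inhibition of the luminescence signal of 40% or more relative to plate controls, in a single-dose primary screen at 18.75 µM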
# PAX8 reporter: lowers PAX8-driven luciferase in RMG-I cells; RMG-I TPO-luciferase reporter, SteadyGlo, 24 h; hit rate 1.2% among 360,000; AID 652154; inhibition, % at 12.6 µM;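 active means mean replicate inhibition at least 60% with every replicate also reaching 60%; inconclusive means only one of the two criteria is met; inactive means mean below 60% and not all replicates reaching 60%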;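 further: luciferase light reporting Pax8 driven TPO promoter activity; plate controls were median of neutral control wells for no effect and mitoxantrone controls for full effect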
# KKLEB tox: reduces viability of KKLEB cystic fibrosis airway cells | KKLEB CF airway cells viability, ATPlite luminescence, overnight; hits give low values; cells stimulated with P. aeruginosa culture filtrate | activity change (cytotoxicity), % at 5 µM | hit rate 0.36% among 360,000 | AID 602141;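 active means corrected activity change at or below -50% at 5 µM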
# Mdm2-MdmX confirm: confirmation of inhibitors of human Mdm2/MdmX interaction, set 2. shares compounds with HIF-2a inh. SaOS-2 split-luciferase Mdm2/MdmX complementation, luminescence. inhibition, % at 8 µM. hit rate 99% among 740. AID 504601;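 active means mean inhibition of the luminescence signal across two replicates at or above 26 percent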
# Target sequence (O15151 whole entry, looked up): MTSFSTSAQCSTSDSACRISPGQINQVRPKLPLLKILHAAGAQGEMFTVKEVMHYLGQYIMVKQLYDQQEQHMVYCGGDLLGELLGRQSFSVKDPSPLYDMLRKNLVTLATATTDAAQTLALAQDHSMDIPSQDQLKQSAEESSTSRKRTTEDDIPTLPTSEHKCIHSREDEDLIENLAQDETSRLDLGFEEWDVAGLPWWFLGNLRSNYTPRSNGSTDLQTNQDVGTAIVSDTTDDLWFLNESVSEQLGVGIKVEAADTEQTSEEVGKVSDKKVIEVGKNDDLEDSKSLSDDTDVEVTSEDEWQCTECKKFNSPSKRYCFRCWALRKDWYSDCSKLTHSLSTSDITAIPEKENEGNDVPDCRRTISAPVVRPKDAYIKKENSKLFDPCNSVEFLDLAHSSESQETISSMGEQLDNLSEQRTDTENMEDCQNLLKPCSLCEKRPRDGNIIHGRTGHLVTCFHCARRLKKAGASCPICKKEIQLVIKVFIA
# Target sequence (Q00987 whole entry, looked up): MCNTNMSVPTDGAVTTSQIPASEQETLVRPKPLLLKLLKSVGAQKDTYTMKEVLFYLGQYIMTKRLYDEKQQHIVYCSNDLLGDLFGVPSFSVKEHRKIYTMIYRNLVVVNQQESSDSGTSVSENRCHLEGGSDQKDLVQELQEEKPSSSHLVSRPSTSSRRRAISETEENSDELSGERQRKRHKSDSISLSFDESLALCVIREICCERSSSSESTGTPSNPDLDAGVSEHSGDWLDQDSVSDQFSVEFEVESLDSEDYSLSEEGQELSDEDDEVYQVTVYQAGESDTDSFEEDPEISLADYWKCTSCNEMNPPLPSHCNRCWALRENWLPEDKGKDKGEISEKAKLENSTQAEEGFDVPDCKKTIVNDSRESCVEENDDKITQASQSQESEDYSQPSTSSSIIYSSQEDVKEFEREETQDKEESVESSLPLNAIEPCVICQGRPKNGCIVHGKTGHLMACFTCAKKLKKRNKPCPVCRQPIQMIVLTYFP
# HIF-2a conf: HIF-2a inhibition, single concentration confirmation; shares compounds with HIF-2a inh; 786-0 RCC cells, HIF-2a luciferase reporter luminescence, overnight; inhibition, % at 18.8 µM; hit rate 56% among 1,800;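 active means mean inhibition across four replicates of at least 40 percent at the single tested concentration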
# HIF-1a counter: inhibits HIF-1a reporter, a counter-screen for HIF-2a inhibitors. shares compounds with HIF-2a inh. MiaPaCa-2 HIF-1a luciferase reporter, desferoxamine, overnight. inhibition, % at 18.8 µM. hit rate 72% among 1,800. AID 651589;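 active means mean inhibition of the reporter signal across four replicates at the single tested dose of 50% or more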
# Active calls of the source: *; ? = inconclusive; · = no result given.
SMILES,CF NFkB inh,EWS-Fli block,HIF-2a inh,PAX8 reporter,KKLEB tox,HIF-2a conf,HIF-1a counter,others
O=C(Nc1cc(F)ccc1F)N1CCN(c2ccnc3cc(Cl)ccc23)CC1,7.2,7.0,32.1,6.2,-4.1,·,·,
CCOc1ccc(-c2c(C#N)c(N)nc3sc(C(=O)c4ccccc4)c(N)c23)cc1,11.8,-3.0,71.8*,11.5,-31.3,0.3,63.4*,
Cc1cc(F)ccc1S(=O)(=O)Nc1ccccc1C(=O)Nc1ccccc1-c1nc2ccccc2[nH]1,74.0*,·,3.5,·,-59.3*,·,·,Mdm2-MdmX confirm=97.2*
C[C@H](CO)N1C[C@H](C)[C@@H](CN(C)C(=O)CN(C)C)Oc2cc(C#Cc3ccc(F)cc3)ccc2S1(=O)=O,·,4.5,·,·,·,·,·,
O=C(c1ccccc1)N1CCSc2sccc2C1=O,22.3,67.2*,65.3*,53.9,-11.5,71.1*,-16.2,
Cc1ccc(S(=O)(=O)Nc2cccc3cccnc23)cc1,56.7*,·,81.3*,?,6.4,65.9*,-178.8,Mdm2-MdmX confirm=103.2*
Cn1nnnc1Sc1ncnc2scc(-c3ccsc3)c12,46.7,22.4,66.3*,97.7*,6.8,48.8*,100.4*,Mdm2-MdmX confirm=103.0*
O=C(C[C@H]1CC[C@@H](NC(=O)c2ccncc2)[C@H](CO)O1)NCC1CCCCC1,·,2.9,·,0.8,·,·,·,
C[C@H]1CN([C@@H](C)CO)C(=O)c2cc(-c3ccccc3F)cnc2O[C@@H]1CN(C)Cc1cccc(C(=O)O)c1,·,-9.9,·,·,·,·,·,
C[C@H](CO)N1C[C@H](C)[C@@H](CN(C)S(=O)(=O)c2cn(C)cn2)Oc2ccc(NS(=O)(=O)c3ccc(Cl)cc3)cc2C1=O,·,0.1,·,·,·,·,·,
COc1ccccc1CNC(=O)C[C@@H]1CC[C@@H]2[C@H](COC[C@@H](O)CN2C(=O)Nc2ccc(C(F)(F)F)cc2)O1,·,9.3,·,58.9,·,·,·,
CC(C)/C=C(/C(=O)c1ccc(Cl)cc1Cl)n1cncn1,31.1,-6.2,18.1,0.8,-0.3,·,·,
COc1ccccc1OCCN1CSC(=S)N(C)C1,16.0,·,87.6*,5.0,-18.2,22.9,103.1*,
COC(=O)COc1ccc(-c2nccc(-c3ccc(Br)cc3)n2)cc1,8.4,18.1,40.7*,0.4,1.4,42.8*,7.8,
O=C(N[C@H]1CC[C@@H](CC(=O)N2CCC(Cc3ccccc3)CC2)O[C@H]1CO)c1cnccn1,·,-1.9,·,22.4,·,·,·,
COc1ccc(C2=NN(C(=O)COC(=O)c3ccc(S(C)(=O)=O)c([N+](=O)[O-])c3)C(c3ccco3)C2)cc1 (stereo not given),84.1*,5.9,61.1*,-30.0,-79.5*,7.0,103.0*,Mdm2-MdmX confirm=103.2*
CN(C)CCCN(C(=O)COc1ccccc1)c1nc2ccc(F)cc2s1,-12.5,-21.2,-11.5,0.6,-19.7,·,·,
O=C(/C=C/c1ccccc1)c1ccc2c(c1)OCCCCO2,-16.9,·,-123.0,-145.0,-11.8,·,·,
COC(=O)c1ccc(CSc2nc3ccccc3[nH]2)o1,15.3,·,-59.1,-32.3,-12.8,·,·,
CCOC(=O)c1ccc(Nc2nc(N)c3cc(OC)c(OC)cc3n2)cc1,-37.4,·,-44.1,·,-12.9,·,·,Mdm2-MdmX confirm=61.2*
COc1cc(O)c(C(C)=O)c2c1C=CC(C)(C)O2,4.1,-75.0,7.0,·,17.0,·,·,
COc1ccc(NC(=O)N(C)C[C@@H]2Oc3c(NC(=O)C4CCOCC4)cccc3C(=O)N([C@@H](C)CO)C[C@H]2C)cc1,·,9.4,·,-26.9,·,·,·,
O=c1c(Cl)c(Cl)cnn1Cc1nnc(-c2ccc(Cl)cc2)o1,80.5*,17.7,94.2*,54.6,-81.7*,-74.1,104.7*,
CCOC(=O)C(C)(C)NS(=O)(=O)c1ccc(Cl)c([N+](=O)[O-])c1,-6.4,12.3,5.8,4.1,-1.6,·,·,
COc1ccc(-c2oc3ccc(-c4ccc(OC)nc4)cc3c2-c2ccc(OC)cc2)cc1,-19.0,4.9,5.9,-1.5,-4.4,·,·,
SMILES,CF NFkB inh,EWS-Fli block,HIF-2a inh,PAX8 reporter,KKLEB tox,HIF-2a conf,HIF-1a counter,others
Cc1ccc(Cn2ncc(Cl)c(Cl)c2=O)cc1,10.8,·,97.7*,32.0,14.8,-0.3,98.3*,
Cc1ccnc2c1ccc1c(C)ccnc12,21.5,·,-161.3,·,-9.0,·,·,
CCOC(=O)c1c(NC(=O)Cc2cccs2)sc(C(=O)NC2CCCC2)c1C,45.9,·,10.3,4.5,-42.1,·,·,
O=C(Nc1ccc(C(F)(F)F)cc1)N1CCN(c2ccnc3cc(Cl)ccc23)CC1,-10.5,17.1,44.6*,4.8,-9.7,16.3,76.3*,
CCOc1ccc(OCc2ccc(C(=O)O)o2)cc1,7.8,·,41.7*,·,-4.9,27.4,-21.9,
CCCN1C[C@@H](C)[C@@H](OC)CN(C)C(=O)c2ccc(NC(=O)c3ccccc3)cc2OC[C@@H]1C,·,-0.4,·,·,·,·,·,
Cc1ccc2nc(NC(=O)CSCC(=O)OCC(=O)c3ccccc3)sc2c1,-4.6,·,70.6*,24.7,3.5,75.1*,74.4*,
Cc1nnc(NC(=O)CCS(=O)(=O)c2ccccc2)s1,-15.4,-26.0,-12.8,22.2,-0.2,·,·,
COc1ccc(S(=O)(=O)Nc2ccc3c(c2)C(=O)N([C@H](C)CO)C[C@@H](C)[C@H](CN(C)S(=O)(=O)c2ccc(OC)cc2)OCCCC[C@H](C)O3)cc1,·,11.1,·,-3.7,·,·,·,
CNC[C@@H](CC1CCCCC1)NC[C@H](CC(C)C)NCCc1cccc(C(F)(F)F)c1,49.6,49.4,32.0,113.1*,-72.0*,·,·,Mdm2-MdmX confirm=103.2*
C=CCN1C(=O)N/C(=C/c2ccc(C)o2)C1=O,-9.3,-23.8,40.2*,-18.9,0.8,-33.5,-13.5,
C[C@H](CO)N1C[C@H](C)[C@@H](CN(C)Cc2ccc(C(F)(F)F)cc2)Oc2ccc(NC(=O)Cc3ccccc3)cc2CC1=O,·,·,·,52.2,·,·,·,
CCC[C@@H](CNC)NC[C@H](Cc1ccccc1)NCCCCc1ccccc1,5.1,13.0,-2.3,26.3,-15.7,·,·,Mdm2-MdmX confirm=103.2*
C=CS(=O)(=O)N(Cc1ccccc1Br)[C@H](CO)CC(C)C,24.8,16.2,41.1*,4.1,-14.5,21.8,27.1,
Cc1ccc(Nc2nc(N)nc(CCl)n2)c(C)c1,83.1*,43.8,-95.2,106.4*,-72.5*,·,·,Mdm2-MdmX confirm=103.0*
Cc1c(C(=O)Nc2ccc(-c3nnc4n3CCCCC4)cc2)oc2c1ccc1ccccc12,-35.9,·,56.0*,27.8,-9.8,-50.5,106.1*,
CC(=O)Nc1ccc(NC(=O)C2CC(=O)N(Cc3ccccc3)C2)cc1 (stereo not given),-0.6,0.2,21.4,11.6,7.2,·,·,
CC(C)(C)c1ccc(C(=O)N2CCCCCC2=O)cc1,5.9,·,88.6*,37.3,-3.6,94.8*,81.7*,
C[C@@H]1CN([C@@H](C)CO)C(=O)c2cc(NC(=O)Nc3ccc4c(c3)OCO4)ccc2O[C@@H](C)CCCCO[C@@H]1CN(C)C(=O)Cc1ccccc1,·,-10.9,·,4.7,·,·,·,
CCNC(=O)C[C@H]1CC[C@@H]2[C@@H](COc3ccc(NC(=O)Cc4ccccc4)cc3C(=O)N2C)O1,·,0.0,·,-2.7,·,·,·,
CCOc1ccc(Nc2nc(N)nc(CN3CCN(c4ccccc4F)CC3)n2)cc1,-7.3,-6.3,6.2,-22.2,3.2,·,·,
